mHTT CaM bind – mutant huntingtin-calmodulin interaction inhibitors – biochemical, AlphaScreen, primary screen | P42858 | 190,000 compounds, 3.6% hits | AlphaScreen His-mHTT/GST-CaM binding, luminescence | inhibition, % at 15 µM | AID 1671202, 2021;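 also: 0% = both proteins with DMSO and 100% = one protein alone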
Pf apPOL block – Pf-apPOL inhibitors, biochemical, fluorescence. inhibition, % at 10 µM. Plasmodium falciparum apicoplast DNA polymerase (apPOL). 210,000 compounds, 0.25% hits. Recombinant Pf-apPOL, molecular beacon fluorescence, 1.5 h
The depositor's hits bear a star. This is one part of a sample in which hits are shown more often than they occur. Rule as the data show it: active = inhibition above about 50%; inactive = the rest.

For O=C1Nc2ccc(Br)cc2C(O)(C(=O)NC2CC2)N1c1ccc(Cl)cc1 (configuration not stated) the results were mHTT CaM bind -5 and Pf apPOL block -5.
O=C1/C(=C/c2cccnc2)CC/C1=C\c1cccnc1 was read as mHTT CaM bind 4 and Pf apPOL block 1.
`CCOc1cccc2c1OC(c1cccc(OC)c1)N1N=C(c3ccco3)CC21` (configuration not stated) gave mHTT CaM bind 28 and Pf apPOL block -20.
For COc1cc2c(cc1OC)C(COc1ccc([N+](=O)[O-])cc1)N(C(=O)c1cccc(OC)c1OC)CC2 (configuration not stated) the results were mHTT CaM bind 24 and Pf apPOL block -4.
For O=C(NC1CCCCC1)C1CCN(c2ncccc2-c2nc(-c3cccc(F)c3)no2)CC1 the results were mHTT CaM bind -5 and Pf apPOL block -4.
COc1cc(OC)c(OC)cc1/C=C1\SC(N2CCCCCC2)=NC1=O was read as mHTT CaM bind 41 and Pf apPOL block -2.
Cc1cc(C)n2nc(SCc3ccc(F)cc3Cl)nc2n1 was read as mHTT CaM bind 52* and Pf apPOL block -9.
Screening O=C1NC(=O)/C(=C/c2cc(Cl)cc(Cl)c2O)S1 returned mHTT CaM bind 86* and Pf apPOL block -12.
O=S(=O)(c1ccc2[nH]c3c(c2c1)CCCC3)N1CCCc2ccccc21 was read as mHTT CaM bind 77* and Pf apPOL block 2.
Screening O=C1[C@H](Cc2ccccc2)NC/C=C\C[C@@H](c2ccco2)N1Cc1ccccc1 returned mHTT CaM bind 43 and Pf apPOL block -2.
For O=C(Nc1cccc(F)c1)N1CCC2(CC1)Nc1ccccc1-n1cccc12 the results were mHTT CaM bind 71* and Pf apPOL block 2.
Screening COc1ccccc1NC1=CC(=NS(=O)(=O)c2cccs2)c2ccccc2C1=O returned mHTT CaM bind 91* and Pf apPOL block -15.
Screening COc1ccccc1Oc1coc2cc(OC(=O)C(C)C)ccc2c1=O returned mHTT CaM bind 100* and Pf apPOL block -2.
`COCCn1cc2c3c(cccc31)CN(C(=O)NCc1ccc(OC)cc1)CC2` gave mHTT CaM bind 9 and Pf apPOL block 2.
`CC(C)C1C(=O)N(Cc2cn(Cc3ccco3)nn2)CCS(=O)(=O)N1Cc1ccc(-c2ccc(Cl)c(Cl)c2)cc1` (configuration not stated) gave mHTT CaM bind 83* and Pf apPOL block -10.
COc1ccc(C)cc1Nc1nc(C)nc2sc(C)cc12 was read as mHTT CaM bind -7 and Pf apPOL block -18.
For O=C(O)c1cccc(NC(=O)c2ccc([N+](=O)[O-])cc2)c1 the results were mHTT CaM bind -2 and Pf apPOL block -3.
For Cc1noc(C)c1C(=O)NNc1c(Cl)cncc1Cl the results were Pf apPOL block -12.
Screening CCOc1ccccc1C(=O)N1CCCC(COc2cccc(C(=O)N3CCCC3)c2)C1 (configuration not stated) returned mHTT CaM bind -4 and Pf apPOL block -6.
COc1ccc2c(c1)C(C)(C)C1(C=Cc3cc([N+](=O)[O-])cc(OC)c3O1)N2C (configuration not stated) was read as mHTT CaM bind 61* and Pf apPOL block 3.
For COc1ccc(-c2nc(C(=O)N(C)C(C)C)cs2)cc1OC the results were mHTT CaM bind 2 and Pf apPOL block -1.
CN(C)CCNC(=O)c1cc(-c2cccc(F)c2)n(C)n1 was read as mHTT CaM bind -11 and Pf apPOL block -5.
O=[N+]([O-])c1cnn(CCc2nn[nH]n2)c1 was read as mHTT CaM bind 0.
CSc1ccc(C2Nc3ccccc3C(=O)N2c2ccc(C)cc2)cc1 (configuration not stated) was read as mHTT CaM bind -2 and Pf apPOL block -2.
For CN1CCN(C(=O)c2cnc(-c3ccccc3)nc2N(C)Cc2ccccc2)CC1 the results were mHTT CaM bind 68* and Pf apPOL block -8.
N#CC1=C(N)C(C#N)(C#N)C(c2cccc(Br)c2)C2CN(Cc3ccccc3)CC=C12 (configuration not stated) was read as mHTT CaM bind 37 and Pf apPOL block -3.
For FC(F)(F)COc1nc(Cl)nc(Nc2ccccc2)n1 the results were mHTT CaM bind 86* and Pf apPOL block -4.
For CCN(C)c1ccc(/C=C2/C(=O)N(c3ccc(Cl)c(Cl)c3)N=C2C)cc1 the results were mHTT CaM bind 61* and Pf apPOL block -5.
Screening COc1ccc(C)cc1NC(=O)CN(c1ccc([N+](=O)[O-])cc1)S(=O)(=O)c1ccccc1 returned mHTT CaM bind 18 and Pf apPOL block -4.

Compound activity: PubChem, University of Kansas High Throughput Screening Laboratory
